Assay results: PubChem BioAssay AID504660 (National Center for Advancing Translational Sciences (NCATS), 2011)
“And” between values parts separate entries of the source, which are not always exact repeats. Equal values may be shown once. In all, about 360,000 compounds went through this assay and about 3,700 (1%) were called active. Many of the other results were omitted from the sample, so actives are more common in it than they were. A number with no mark means an inactive call. Cut-off read from the data, not from the text of the source: active = activation above about 30%; inactive = the rest.

target: D(1A) dopamine receptor (Homo sapiens) (UniProt P21728); test: Allosteric Agonists of the Human D1 Dopamine Receptor: qHTS; conditions: HEK293 T-REx D1 cells, calcium flux, agonist mode; at 2 µM; active compounds read high; note: 0% is about no effect
Sequence (P21728 whole entry, looked up): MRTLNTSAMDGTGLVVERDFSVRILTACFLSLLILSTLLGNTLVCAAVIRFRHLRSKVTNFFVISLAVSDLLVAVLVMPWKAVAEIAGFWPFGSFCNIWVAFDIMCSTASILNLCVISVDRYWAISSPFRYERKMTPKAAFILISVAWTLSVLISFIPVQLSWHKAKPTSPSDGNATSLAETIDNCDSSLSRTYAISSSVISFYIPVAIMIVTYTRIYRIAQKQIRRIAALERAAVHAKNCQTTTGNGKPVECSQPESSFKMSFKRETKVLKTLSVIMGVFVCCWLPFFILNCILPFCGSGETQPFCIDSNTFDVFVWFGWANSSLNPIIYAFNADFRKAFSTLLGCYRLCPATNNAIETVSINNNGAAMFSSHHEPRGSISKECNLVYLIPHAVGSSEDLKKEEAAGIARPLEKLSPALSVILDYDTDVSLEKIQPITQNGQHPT
In short: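 Tetracycline-induced HEK293 TREx D1 cells, force-coupled to calcium signalling, were dye-loaded with a no-wash calcium kit. Compound was pin-added after a 10 s baseline. Fluorescence was read kinetically at 1 cycle/s for 180 s, with calcium rises flagged as agonism.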

| SMILES | activation |
| --- | --- |
| O=C(N/N=C/c1sc(N2CCCCC2)nc1-c1cccs1)c1cccnc1 | 32.8% (active) |
| Cc1cc(C(=O)Nc2cccc(C(F)(F)F)c2)c2c(C)nn(-c3cccc(F)c3)c2n1 | 19.5% |
| CCn1c(CN2CCC(C)CC2)nc2cc(NC(=O)c3ccccc3[N+](=O)[O-])ccc21 | 0.209% |
| CCOC(=O)c1c(C)[nH]c(CCC(=O)NCCCN2CCN(c3cc(C)ccc3C)CC2)c1C | 22.5% |
| Cc1cccc(-n2c(SCC(N)=O)nc3c(oc4ccccc43)c2=O)c1 | -1.27% |
| CCCCC(=O)OC1=CN(Cc2ccccc2)S(=O)(=O)c2ccccc21 | 43.4% (active) |
| CCOc1ccc(CNC(=O)c2ccc(CS(=O)c3ccccc3)o2)cc1 (centres undefined) | 0.22% |
| CSCCC(NC(=O)COc1ccccc1)C(=O)OCCOc1ccc(Br)cc1 (centres undefined) | 30.8% (active) |
| Fc1cccc(-n2ncc3c2ncn2nc(-c4ccccc4Cl)nc32)c1 | -0.538% |
| Cc1ccc(-n2ncc3c(N4CCC(C(N)=O)CC4)ncnc32)cc1 | -2.06% |
| CCOC(=O)N1CCc2c(sc3c2c(=O)n(-c2ccc(CC)cc2)c(=O)n3C)C1 | -0.644% |
| Oc1ccc(Cl)cc1C1C=C(c2ccc3c(c2)OCO3)NC(c2c(F)cccc2Cl)N1 (centres undefined) | 21.1% |
| CCc1ccc(Nc2nn3c(=O)c4cc5c(cc4nc3s2)OCO5)cc1 | 0.763% |
| COc1ccc(-c2c(C)nn3c(N4CCC(C(=O)NCCC(C)C)CC4)cc(C)nc23)cc1OC | 1.66% |
| N#Cc1nc(Nc2cc(F)cc(Cl)c2)nc(NC2CCCC2)n1 | 11.1% |
| Cc1cc(C)cc(OCC(=O)NCc2cc(C)nc3ccccc23)c1 | -0.104% |
| COc1ccc2cc(-c3nc(Cl)c4c5c(sc4n3)CC(C)CC5)c(=O)oc2c1 (centres undefined) | 8.22% |
| Cc1ccc2nsnc2c1NC(=O)c1ccccc1[N+](=O)[O-] | 6.33% |
| COc1cc(=O)[nH]c(=O)n1C(=O)Cc1ccccc1 | 3.4% |
| CC(C)(C)C(=O)/C(C#N)=C/c1ccc(O)cc1 | 6.88% |

| SMILES | activation |
| --- | --- |
| COc1ccc(C(=O)Nc2onc3c2CCCC3)cc1 | -1.07% |
| CCc1nc(-c2cc(S(=O)(=O)N3CCN(c4ccc(OC)cc4)CC3)ccc2OC)no1 | 4.75% |
| CCCCCOc1ccc(CSC2=NCCN2)cc1[N+](=O)[O-] | 42.9% (active) |
| CN(C)c1ccc(/C=C2\NC(=S)N(Cc3ccccc3)C2=O)cc1 | 203% (active) |
| CCc1ccccc1NC(=O)c1cc(-c2ccc3c(c2)OCO3)on1 | 1.41% and 1.39% |
| Cc1ccc2[nH]cc(CCNC(=O)C3CCCCC3)c2c1 | 5.96% |
| CCN(Cc1ccccc1)C(=O)c1cn(-c2cccc(OC)c2)c(=O)c2ccccc12 | 0.204% |
| CC(=O)Oc1ccccc1C(=O)Nc1ncc([N+](=O)[O-])s1 | 32.6% (active) |
| CC(=O)c1cccc(NC(=O)CSc2nc3c(c(=O)[nH]2)CCC3)c1 | 1.96% |
| CCc1ccc(NC(=O)C2CCCN2S(=O)(=O)c2ccc3nc(-c4ccccc4)[nH]c3c2)cc1 (centres undefined) | 0.736% |
| O=C1/C(=C/c2coc3ccc(O)cc3c2=O)SC(=S)N1c1ccccc1 | 5.55% |
| CC(C)Cc1cc(C(=O)Nc2cc(Br)ccc2O)no1 | -1.17% |
| COc1ccc(C(=O)N2CCC(C(=O)Nc3ccc(C)cc3)CC2)cc1 | 1.17% |
| OC(CNCC1CCCO1)Cn1c2ccc(Br)cc2c2cc(Br)ccc21 (centres undefined) | 38.5% (active) |
| COc1cccc(N2C(=O)CN(Cc3ccccc3)C2=S)c1 | 2.26% |
| COc1cccc(C(=O)NC2(C(F)(F)F)C(=O)Nc3c2c(=O)[nH]c(=O)n3-c2ccc(C)cc2)c1 (centres undefined) | -0.234% |
| Cc1cc(S(=O)(=O)c2cc3ccc(O)c(C)c3oc2=O)ccc1F | 56.6% (active) |
| Cc1c(NC(=O)c2cc(=O)c3ccccc3o2)c(=O)n(-c2ccccc2)n1C | -0.0323% |
| CCOC(=O)CC1COCCN1C(=O)c1cc(COc2ccc(F)c(F)c2)on1 (centres undefined) | 43.4% (active) |
